Measurements taken from PubChem BioAssay AID493056 (National Center for Advancing Translational Sciences (NCATS), 2011).
The whole screen tested about 360,000 compounds, of which about 2,400 (0.67%) were called active. No stated cut-off is given here; in the data, active means enhancement above about 30%; inactive means the rest. The sample as a whole holds a higher share of actives than the screen did.

Target: Thyrotropin-releasing hormone receptor (Homo sapiens) (UniProt P34981)
Test: qHTS for Small Molecule Agonists and Allosteric Enhancers of Human TRH Receptor: Primary Screen for Enhancers; further: 0% is about no effect
Conditions: TRHR cells, fluo-8 calcium fluorescence, EC20 TRH enhancement; at 2 µM; active compounds read high
Procedure, shortened: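 Enhancer read-out: after compound pinning and an initial kinetic agonist-mode read, an EC20 of TRH (10 nM final) was injected and fluo-8 calcium signal (Ex 480/Em 530) followed at 1 s/cycle for 100 cycles in TRHR-expressing cells.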

Thyrotropin-releasing hormone receptor (Homo sapiens), sequence (P34981 whole entry, looked up): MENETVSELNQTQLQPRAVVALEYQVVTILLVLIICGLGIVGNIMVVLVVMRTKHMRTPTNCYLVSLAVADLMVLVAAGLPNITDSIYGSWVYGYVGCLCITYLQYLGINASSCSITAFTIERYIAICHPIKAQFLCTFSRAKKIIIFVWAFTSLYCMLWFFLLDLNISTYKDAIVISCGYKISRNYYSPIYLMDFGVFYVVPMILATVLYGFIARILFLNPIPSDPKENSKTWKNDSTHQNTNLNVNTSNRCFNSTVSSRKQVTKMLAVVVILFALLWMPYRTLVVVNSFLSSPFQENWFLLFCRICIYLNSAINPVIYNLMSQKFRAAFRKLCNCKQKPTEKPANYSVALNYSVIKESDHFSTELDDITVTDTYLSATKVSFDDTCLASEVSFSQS

enhancement, active:
CCCC(=O)C1=C(N(C)c2ccccc2)CC(C)(C)C(C(=O)OC)C1=O (stereo not given) 36.8%
O=C(NCc1ccncc1)C1CCCN(S(=O)(=O)c2ccc(Br)cc2)C1 (stereo not given) 30.7%
O=C(CN1C(=O)c2cccc3cccc1c23)Nc1ccccc1 43.7%
CSCCC(C(=O)NC1=NCCS1)N1C(=O)c2ccccc2C1=O (stereo not given) 33.2%
COc1ccc(N2CCN(C(=O)C3CCCN(C(=O)c4cc5sccc5n4C)C3)CC2)cc1 (stereo not given) 32.5%

enhancement, inactive:
O=c1c2cccnc2n(Cc2cccc(F)c2)c(=O)n1Cc1ccccc1Cl -4.81%
O=C(NCCS(=O)(=O)N1CCN(c2ccc(F)cc2)CC1)c1ccccc1Br 1.15%
N#CN1CCC(NC(=O)c2ccc(F)cc2)CC1 1.17%
CCc1ccc(NC(=O)c2cc3c(=O)n(Cc4cccnc4)ccc3nc2C)cc1 3.22%
COc1ccc(Cn2c(C(=O)O)c(CNCc3cccc(OC)c3)c3ccc(C)cc32)cc1 4.01%
CCN1CCN(C(=O)C2(NC(=O)Nc3cccc(F)c3)CCCCC2)CC1 1.28%
COc1ccc(C2(C)NC(=O)N(CC(=O)c3ccc4c(c3)OCO4)C2=O)cc1 (stereo not given) 2.8%
CCc1ccc(NC(=O)N2CCN(C(=O)c3nsc4ccccc34)CC2)cc1 -4.71%
COc1ccc(OC)c(-c2noc(N3CCN(c4cc(Cl)ccc4C)CC3)n2)c1 -2.59%
COc1ccc2c(CNCCc3ccccc3C)c(C(=O)O)n(Cc3ccccc3C)c2c1 -16.3%
CCCn1c(C2CCCN2c2nc(-c3ccc(OC)cc3)cs2)nc2ccccc21 (stereo not given) -1.81%
O=S(=O)(c1ccccc1)c1nc(-c2ccccc2F)oc1NCc1cccnc1 0.0883%
COC(=O)c1cccc(Cn2nnc3sc4c(c3c2=O)CCC(C(C)(C)C)C4)c1 (stereo not given) -1.23%
CCC(=O)Nc1ccccc1C(=O)N1CCN(Cc2ccccc2)CC1 8.38%
CC1COc2ccccc2N1S(=O)(=O)c1ccccc1 (stereo not given) -5.39%
Cc1ccc(C)c(NC(=O)CSC2=Nc3ccccc3N=C(c3ccc(F)cc3)C2)c1 -0.667%
Cc1ccc(S(=O)(=O)N(CC(=O)Nc2ccc(Cl)cc2Cl)c2ccccc2C)cc1 -0.851%
CCc1nnc(NC(=O)CCC(=O)N2CCN(c3cc(C)ccc3C)CC2)s1 10.6%
O=c1c2ccccc2n(Cc2cccc(Cl)c2)c(=O)n1Cc1ccccc1 1.58%
O=C(Cc1ccccc1)Nc1sc2c(c1C(=O)Nc1ccc(Br)cc1)CCC2 1%
